Here are results for 39 targets from the supplement of paper PMC10849652.

About 7,900 targets were measured; listed, in parts, are those with a hit and a random draw of the rest. About 0.6% of all pairs of compound and target were hits.

Sequence of UniProt Q96H55 (Q96H55 whole entry, looked up): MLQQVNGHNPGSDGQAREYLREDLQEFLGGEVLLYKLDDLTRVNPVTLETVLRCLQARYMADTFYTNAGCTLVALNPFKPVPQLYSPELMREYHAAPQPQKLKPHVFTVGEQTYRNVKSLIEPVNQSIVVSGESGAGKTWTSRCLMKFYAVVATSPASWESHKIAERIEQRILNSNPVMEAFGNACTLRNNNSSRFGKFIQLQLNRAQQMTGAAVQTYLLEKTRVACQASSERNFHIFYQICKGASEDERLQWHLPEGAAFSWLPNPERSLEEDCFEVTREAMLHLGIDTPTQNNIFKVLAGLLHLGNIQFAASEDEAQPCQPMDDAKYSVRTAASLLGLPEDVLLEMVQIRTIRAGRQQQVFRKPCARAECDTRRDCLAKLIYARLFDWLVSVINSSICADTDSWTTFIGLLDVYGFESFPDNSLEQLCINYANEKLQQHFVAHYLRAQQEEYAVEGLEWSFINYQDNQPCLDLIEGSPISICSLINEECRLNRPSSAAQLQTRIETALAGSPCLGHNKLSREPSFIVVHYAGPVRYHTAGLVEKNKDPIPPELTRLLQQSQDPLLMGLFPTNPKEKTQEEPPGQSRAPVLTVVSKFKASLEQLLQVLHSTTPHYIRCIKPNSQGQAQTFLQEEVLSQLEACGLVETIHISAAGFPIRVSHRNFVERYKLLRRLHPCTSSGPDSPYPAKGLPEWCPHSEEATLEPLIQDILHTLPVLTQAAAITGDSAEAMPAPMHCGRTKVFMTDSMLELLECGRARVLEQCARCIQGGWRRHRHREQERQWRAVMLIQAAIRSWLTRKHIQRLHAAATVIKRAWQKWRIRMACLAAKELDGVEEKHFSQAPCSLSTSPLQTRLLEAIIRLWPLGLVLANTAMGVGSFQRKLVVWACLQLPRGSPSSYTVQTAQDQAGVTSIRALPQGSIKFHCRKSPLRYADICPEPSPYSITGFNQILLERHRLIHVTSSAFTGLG
Sequence of UniProt Q5TFE4 (Q5TFE4 whole entry, looked up): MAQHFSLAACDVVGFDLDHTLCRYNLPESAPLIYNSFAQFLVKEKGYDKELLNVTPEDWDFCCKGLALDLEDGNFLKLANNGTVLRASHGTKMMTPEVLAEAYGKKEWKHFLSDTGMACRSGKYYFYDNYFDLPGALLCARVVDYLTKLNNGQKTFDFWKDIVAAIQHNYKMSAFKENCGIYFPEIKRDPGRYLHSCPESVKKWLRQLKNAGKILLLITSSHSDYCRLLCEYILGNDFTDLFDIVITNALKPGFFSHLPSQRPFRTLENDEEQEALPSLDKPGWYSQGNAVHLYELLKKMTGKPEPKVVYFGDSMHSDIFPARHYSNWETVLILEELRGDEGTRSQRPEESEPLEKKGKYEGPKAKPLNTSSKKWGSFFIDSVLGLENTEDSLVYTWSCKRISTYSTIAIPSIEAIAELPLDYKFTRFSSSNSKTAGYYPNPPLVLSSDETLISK
Sequence of UniProt Q96RE7 (Q96RE7 whole entry, looked up): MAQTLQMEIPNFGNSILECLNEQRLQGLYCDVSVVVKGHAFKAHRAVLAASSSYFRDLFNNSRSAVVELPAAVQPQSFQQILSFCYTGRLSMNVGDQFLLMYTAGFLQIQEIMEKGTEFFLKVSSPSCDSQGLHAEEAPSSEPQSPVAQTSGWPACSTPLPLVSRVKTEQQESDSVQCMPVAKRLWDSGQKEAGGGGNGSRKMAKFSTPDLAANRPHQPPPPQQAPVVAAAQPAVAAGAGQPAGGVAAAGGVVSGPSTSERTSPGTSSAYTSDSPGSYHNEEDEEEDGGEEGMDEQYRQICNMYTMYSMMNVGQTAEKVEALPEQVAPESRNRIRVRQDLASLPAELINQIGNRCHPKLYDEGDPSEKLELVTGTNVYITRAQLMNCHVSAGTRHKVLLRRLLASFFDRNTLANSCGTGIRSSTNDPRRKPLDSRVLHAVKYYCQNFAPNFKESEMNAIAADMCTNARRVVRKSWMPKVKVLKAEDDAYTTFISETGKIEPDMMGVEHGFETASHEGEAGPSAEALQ
Sequence of UniProt Q9H8H0 (Q9H8H0 whole entry, looked up): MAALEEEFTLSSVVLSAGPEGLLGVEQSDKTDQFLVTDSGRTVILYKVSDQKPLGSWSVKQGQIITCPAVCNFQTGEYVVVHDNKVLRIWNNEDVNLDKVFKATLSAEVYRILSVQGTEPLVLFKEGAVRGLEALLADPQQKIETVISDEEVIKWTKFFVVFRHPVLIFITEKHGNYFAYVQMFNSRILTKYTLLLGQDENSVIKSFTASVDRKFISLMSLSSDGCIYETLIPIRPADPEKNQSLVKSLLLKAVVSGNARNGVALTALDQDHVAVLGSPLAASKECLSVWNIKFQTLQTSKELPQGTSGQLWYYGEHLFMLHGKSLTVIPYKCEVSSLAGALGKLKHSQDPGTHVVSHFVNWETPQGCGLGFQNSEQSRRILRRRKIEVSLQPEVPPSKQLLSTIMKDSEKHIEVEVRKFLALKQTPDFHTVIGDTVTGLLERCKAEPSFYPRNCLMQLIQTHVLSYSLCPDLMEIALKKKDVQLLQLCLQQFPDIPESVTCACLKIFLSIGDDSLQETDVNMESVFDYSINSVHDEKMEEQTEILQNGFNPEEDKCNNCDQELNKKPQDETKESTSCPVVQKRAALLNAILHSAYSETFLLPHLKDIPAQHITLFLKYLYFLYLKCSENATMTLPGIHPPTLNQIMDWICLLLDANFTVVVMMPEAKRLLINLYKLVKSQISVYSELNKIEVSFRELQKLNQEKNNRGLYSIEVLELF
Sequence of UniProt Q08J23 (Q08J23 whole entry, looked up): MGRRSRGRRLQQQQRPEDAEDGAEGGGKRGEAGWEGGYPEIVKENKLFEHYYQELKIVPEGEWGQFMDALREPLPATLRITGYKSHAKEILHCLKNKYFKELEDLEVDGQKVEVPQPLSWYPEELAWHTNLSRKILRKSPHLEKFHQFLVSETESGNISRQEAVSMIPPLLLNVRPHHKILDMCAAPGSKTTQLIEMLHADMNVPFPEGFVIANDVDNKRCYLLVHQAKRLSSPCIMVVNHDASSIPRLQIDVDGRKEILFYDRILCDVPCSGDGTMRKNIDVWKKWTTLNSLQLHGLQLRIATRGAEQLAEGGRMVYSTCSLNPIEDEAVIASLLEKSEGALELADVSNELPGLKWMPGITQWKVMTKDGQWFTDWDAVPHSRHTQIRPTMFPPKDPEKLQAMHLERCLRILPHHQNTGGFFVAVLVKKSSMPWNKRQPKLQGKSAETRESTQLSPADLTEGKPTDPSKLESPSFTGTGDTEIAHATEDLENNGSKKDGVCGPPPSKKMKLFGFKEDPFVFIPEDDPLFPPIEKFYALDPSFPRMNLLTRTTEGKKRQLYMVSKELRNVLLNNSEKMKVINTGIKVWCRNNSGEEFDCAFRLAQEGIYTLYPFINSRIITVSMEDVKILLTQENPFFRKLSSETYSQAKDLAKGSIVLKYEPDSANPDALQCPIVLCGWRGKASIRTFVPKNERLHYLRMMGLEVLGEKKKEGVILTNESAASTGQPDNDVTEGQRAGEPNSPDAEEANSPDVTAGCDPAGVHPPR
Sequence of UniProt P49321 (P49321 whole entry, looked up): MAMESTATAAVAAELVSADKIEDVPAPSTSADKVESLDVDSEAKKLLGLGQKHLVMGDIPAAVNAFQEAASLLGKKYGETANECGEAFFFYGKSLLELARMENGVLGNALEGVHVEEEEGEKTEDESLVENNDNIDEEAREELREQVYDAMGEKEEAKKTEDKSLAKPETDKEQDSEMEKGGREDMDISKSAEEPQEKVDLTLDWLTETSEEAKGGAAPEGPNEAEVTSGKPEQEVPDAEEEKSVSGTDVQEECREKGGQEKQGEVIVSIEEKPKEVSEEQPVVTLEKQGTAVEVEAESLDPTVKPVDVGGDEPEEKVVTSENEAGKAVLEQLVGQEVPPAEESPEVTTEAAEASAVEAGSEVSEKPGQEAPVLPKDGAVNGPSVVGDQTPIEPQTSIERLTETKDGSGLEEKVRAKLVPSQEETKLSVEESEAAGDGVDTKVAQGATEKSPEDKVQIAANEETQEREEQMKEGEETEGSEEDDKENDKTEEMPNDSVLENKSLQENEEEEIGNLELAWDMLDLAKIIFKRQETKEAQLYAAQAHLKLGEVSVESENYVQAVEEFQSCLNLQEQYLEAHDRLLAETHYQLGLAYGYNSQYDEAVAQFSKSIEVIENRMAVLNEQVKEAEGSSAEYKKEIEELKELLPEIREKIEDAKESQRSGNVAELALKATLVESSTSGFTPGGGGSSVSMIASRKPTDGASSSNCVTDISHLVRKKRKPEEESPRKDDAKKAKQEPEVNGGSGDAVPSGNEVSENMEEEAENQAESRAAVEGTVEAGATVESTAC
Sequence of UniProt Q9Y6R0 (Q9Y6R0 whole entry, looked up): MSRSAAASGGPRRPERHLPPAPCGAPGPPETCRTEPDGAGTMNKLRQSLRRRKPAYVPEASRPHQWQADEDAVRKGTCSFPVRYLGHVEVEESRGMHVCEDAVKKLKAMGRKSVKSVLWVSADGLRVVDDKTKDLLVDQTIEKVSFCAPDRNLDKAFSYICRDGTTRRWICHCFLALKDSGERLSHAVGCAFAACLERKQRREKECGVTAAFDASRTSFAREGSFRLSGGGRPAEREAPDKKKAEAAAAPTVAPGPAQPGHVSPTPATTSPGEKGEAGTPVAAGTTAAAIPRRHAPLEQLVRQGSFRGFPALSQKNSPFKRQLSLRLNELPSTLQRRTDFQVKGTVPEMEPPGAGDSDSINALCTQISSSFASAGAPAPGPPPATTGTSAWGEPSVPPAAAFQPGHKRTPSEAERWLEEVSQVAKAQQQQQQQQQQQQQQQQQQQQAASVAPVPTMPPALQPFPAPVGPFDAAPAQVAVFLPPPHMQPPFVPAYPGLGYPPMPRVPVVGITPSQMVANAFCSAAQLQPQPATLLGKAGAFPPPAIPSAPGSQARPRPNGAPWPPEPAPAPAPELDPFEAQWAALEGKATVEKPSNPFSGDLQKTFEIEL
Sequence of UniProt Q9BRA0 (Q9BRA0 whole entry, looked up): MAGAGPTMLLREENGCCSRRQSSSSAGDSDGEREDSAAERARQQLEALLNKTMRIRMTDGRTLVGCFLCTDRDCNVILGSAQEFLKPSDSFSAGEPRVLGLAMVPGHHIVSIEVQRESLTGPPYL

Compound in the first assay: C1=CC=C(C=C1)[C@H](COC2=CC3=C(C=C2)NC(=O)N3)NC(=O)C4=CC=CN(C4=O)CC5=CC(=C(C=C5)F)F
Put plainly: log2 fold change, soluble protein after heating vs DMSO (PISA); higher = thermal stabilisation; K562 cells, 10 uM, 30 min; active = over 0.2 and 3.5 SD of the protein, either way, in both replicates (recomputed). An outline of the steps: (§1)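 K562 cells at 2×10^6 cells/mL were given 10 μM compound for 30 min. Aliquots then went through 3 min of heating across 48°C-58°C, were pooled, and were extracted in PBS with 0.5% NP-40 at 4°C, and the supernatant after 21,000xg for 90 min was quantified by TMTpro 16plex LC-MS/MS with channel sums equalised. Thermal stability relative to control samples, from duplicates, is given as log2 fold change.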
NDUFA7 (UniProt M0R0N0): the log2 fold change was -0.091 (inactive).
With NOB1 (UniProt Q9ULX3), the log2 fold change was -0.048 (inactive).
Same read-out and setting: the figure for MOB2 isoform 3 (UniProt Q70IA6) is -0.015 (inactive); for MRPS17 (UniProt Q9Y2R5) it is -0.031 (inactive); for NECTIN2 isoform 2 (UniProt Q92692) it is 0.179 (inactive).
Regarding NAA38 isoform 2 (UniProt Q9BRA0), the log2 fold change is 0.038 (inactive).
On to MRPS25 (UniProt P82663), for which the log2 fold change is -0.002 (inactive).
The same measure, in the same setting: the figure for MYO19 (UniProt Q96H55) is -0.07 (inactive); for NOL11 (UniProt Q9H8H0) it is 0.007 (inactive).
Same read-out and setting: the figure for NAGPA (UniProt Q9UK23) is 0.179 (inactive); for NACC1 (UniProt Q96RE7) it is -0.029 (inactive); for NELFCD (UniProt Q8IXH7) it is -0.022 (inactive).
On the same count and under the same terms, then MLX (UniProt Q9UH92), with -0.055 (inactive); and NDUFS8 (UniProt O00217), with -0.049 (inactive).
Regarding NSUN2 (UniProt Q08J23), the log2 fold change is -0.019 (inactive).
With NA, A0A2R8Y3M9, the log2 fold change was -0.093 (inactive).
MRPL46 (UniProt Q9H2W6): the log2 fold change is 0 (inactive).
Still for that read-out and setting: then MSL1 (UniProt Q68DK7), with 0.083 (inactive).
On the same count and under the same terms, then NASP (UniProt P49321), with -0.009 (inactive); and MLH1 (UniProt P40692), with 0.192 (inactive).
Same read-out and setting: the figure for NPC1L1 (UniProt Q9UHC9) is 0.183 (inactive); for OPHN1 (UniProt O60890) it is -0.209 (inactive).
As for NUMBL (UniProt Q9Y6R0), the log2 fold change was -0.058 (inactive).
The same measure, in the same setting: then NUDT7 (UniProt P0C024), with -0.077 (inactive); and MRPL34 (UniProt Q9BQ48), with 0 (inactive).
With NAP1L1 (UniProt B7Z9C2), the log2 fold change was 0.003 (inactive).
As for NT5DC1 (UniProt Q5TFE4), the log2 fold change is -0.036 (inactive).
Same read-out and setting: the figure for MON1A (UniProt Q86VX9) is 0.1 (inactive).

Compound in the next assay: CC1=C(SC2=C1C(=N[C@H](C3=NN=C(N32)C)CC(=O)N)C4=CC=C(C=C4)Cl)C
The assay is described as above. The gist of the method:
as §1
As for NOB1 (UniProt Q9ULX3), the log2 fold change is -0.033 (inactive).
Same read-out and setting: then MOB2 isoform 3 (UniProt Q70IA6), with 0.129 (inactive); and MRPS17 (UniProt Q9Y2R5), with -0.044 (inactive); and NEK3 (UniProt P51956), with 0.204 (inactive).
The same measure, in the same setting: the figure for OSBPL2 (UniProt Q9H1P3) is -0.583 (inactive); for NAA38 isoform 2 (UniProt Q9BRA0) it is 0.057 (inactive); for MRPS25 (UniProt P82663) it is -0.05 (inactive).
Still for that read-out and setting: the figure for NA, A0A1W2PSA9 is -0.046 (inactive).
Turning to MYO19 (UniProt Q96H55), the log2 fold change was 0.016 (inactive).
The same measure, in the same setting: then NOL11 (UniProt Q9H8H0), with 0 (inactive).
The same measure, in the same setting: the figure for NAGPA (UniProt Q9UK23) is -0.048 (inactive); for NACC1 (UniProt Q96RE7) it is 0.039 (inactive).
The same measure, in the same setting: then NELFCD (UniProt Q8IXH7), with 0.155 (inactive); and MLX (UniProt Q9UH92), with 0.032 (inactive).
Regarding NUDT6 (UniProt P53370), the log2 fold change is 0.073 (inactive).
Still for that read-out and setting: the figure for OSBPL3 (UniProt Q9H4L5) is -0.077 (inactive); for NDUFS8 (UniProt O00217) it is 0.1 (inactive).
As for NSUN2 (UniProt Q08J23), the log2 fold change is 0.023 (inactive).
Same read-out and setting: the figure for NA, A0A2R8Y3M9 is -0.069 (inactive).
On the same count and under the same terms, then MRPL46 (UniProt Q9H2W6), with -0.1 (inactive).
Still for that read-out and setting: then NOLC1 isoform 3 (UniProt Q14978), with 0.007 (inactive); and NASP (UniProt P49321), with 0.049 (inactive).
MLH1 (UniProt P40692): the log2 fold change was 0.007 (inactive).
The same measure, in the same setting: then NPC1L1 (UniProt Q9UHC9), with 0.063 (inactive); and OPHN1 (UniProt O60890), with 0.033 (inactive); and NUMBL (UniProt Q9Y6R0), with -0.084 (inactive).
On the same count and under the same terms, the figure for OXR1 isoform 2 (UniProt Q8N573) is 0.126 (inactive); for MRPL34 (UniProt Q9BQ48) it is -0.154 (inactive).
Take MRM2 (UniProt Q9UI43): the log2 fold change was 0.021 (inactive).
On the same count and under the same terms, then NT5DC1 (UniProt Q5TFE4), with 0.075 (inactive); and MPHOSPH8 isoform 2 (UniProt Q99549), with -0.064 (inactive).

Compound in another assay: CC1=C2C(=CC=C1)N=C(N(C2=O)C3=CC=CC=C3C)CN4C=NC5=C(N=CN=C54)N
The assay is described as above. An outline of the steps:
as §1
For the target NDUFA7 (UniProt M0R0N0), the log2 fold change is 0.23 (inactive).
Still for that read-out and setting: then MSANTD2 (UniProt Q6P1R3), with 0.06 (inactive); and NOB1 (UniProt Q9ULX3), with 0.048 (inactive).
Consider MRPS17 (UniProt Q9Y2R5), for which the log2 fold change is -0.011 (inactive).
Same read-out and setting: the figure for NEK3 (UniProt P51956) is 0.053 (inactive); for NECTIN2 isoform 2 (UniProt Q92692) it is -0.03 (inactive); for NAA38 isoform 2 (UniProt Q9BRA0) it is -0.013 (inactive).
Regarding MRPS25 (UniProt P82663), the log2 fold change is -0.067 (inactive).
Still for that read-out and setting: the figure for MYO19 (UniProt Q96H55) is 0.146 (inactive); for NOL11 (UniProt Q9H8H0) it is -0.008 (inactive); for MITF (UniProt O75030) it is -0.059 (inactive).
On to NACC1 (UniProt Q96RE7), for which the log2 fold change is 0.092 (inactive).
Same read-out and setting: then NELFCD (UniProt Q8IXH7), with 0.214 (inactive).
NUDT6 (UniProt P53370): the log2 fold change was 0.34 (inactive).
Regarding OSBPL3 (UniProt Q9H4L5), the log2 fold change was -0.035 (inactive).
The same measure, in the same setting: the figure for NDUFS8 (UniProt O00217) is 0.082 (inactive); for NSUN2 (UniProt Q08J23) it is 0.003 (inactive).
The same measure, in the same setting: the figure for MRPL46 (UniProt Q9H2W6) is -0.037 (inactive); for MSL1 (UniProt Q68DK7) it is 0.17 (inactive); for NASP (UniProt P49321) it is 0.054 (inactive).
With NPC1L1 (UniProt Q9UHC9), the log2 fold change is 0.024 (inactive).
For NUMBL (UniProt Q9Y6R0), the log2 fold change is 0.009 (inactive).
For the target OXR1 isoform 2 (UniProt Q8N573), the log2 fold change was 0.025 (inactive).
Same read-out and setting: then MRPL34 (UniProt Q9BQ48), with -0.073 (inactive); and NAP1L1 (UniProt B7Z9C2), with 0.134 (inactive).
On the same count and under the same terms, the figure for MRM2 (UniProt Q9UI43) is 0.071 (inactive).
NT5DC1 (UniProt Q5TFE4): the log2 fold change was 0.006 (inactive).
Still for that read-out and setting: then MPHOSPH8 isoform 2 (UniProt Q99549), with -0.009 (inactive).
